The list is not random: actives were taken first. Their share in the collection is about 2.7%.
Nrf2 block: inhibitors of Nrf2 signaling; Potency, µM (titrated, usually from 46 µM), most hits filed as inhibitors; A549 ARE-Fluc reporter, luciferase luminescence, 18-24 h; AID 504444; actives 2.1% (n = 360,000); further: nearly all actives have a fitted effect of over 60% in size
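Cells were seeded and rested 2 h, then exposed to compounds for 18-24 h. CellTiter-Fluor was read first as a viability measure. BugLite was added 15 min before the final luminescent read of ARE-luciferase activity in A549 cells.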
LDHA block: inhibitors of human lactate dehydrogenase A; purified LDHA, NADH/diaphorase-resazurin fluorescence; active compounds read low; activity change, % (values are at about 110 or 230 µM); actives 0.15% (n = 480,000); in the data active means activity change below about -30%; inconclusive means mostly about -25% to -30%
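Enzyme activity of human lactate dehydrogenase 5 (2 nM; 0.06 mM NADH, 0.2 mM pyruvate, 5 min, RT) is measured via a resazurin/diaphorase fluorescence readout of residual NADH.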
A549 tox: kills or reduces viability of A549 cells in Nrf2 counter-screen; A549 ARE-Fluc cells, CellTiter-Fluor viability, 18-24 h; Potency, µM (series often up to 46 µM), usual class: inhibitors; actives 0.16% (n = 390,000); AID 504648
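Cytotoxicity counterscreen: CellTiter-Fluor fluorescence was measured in A549 ARE_Fluc cells after 18-24 h of compound exposure in a concentration series. The subsequent BugLite luminescent read reports ARE-luciferase activity.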
12-LOX inh: blocks human arachidonate 12S-lipoxygenase. P18054. purified 12hLO, xylenol orange hydroperoxide absorbance. Potency, µM (highest dose often 108 µM), usual class: inhibitors. actives 1.1% (n = 580,000)
Target sequence (P18054 whole entry, looked up): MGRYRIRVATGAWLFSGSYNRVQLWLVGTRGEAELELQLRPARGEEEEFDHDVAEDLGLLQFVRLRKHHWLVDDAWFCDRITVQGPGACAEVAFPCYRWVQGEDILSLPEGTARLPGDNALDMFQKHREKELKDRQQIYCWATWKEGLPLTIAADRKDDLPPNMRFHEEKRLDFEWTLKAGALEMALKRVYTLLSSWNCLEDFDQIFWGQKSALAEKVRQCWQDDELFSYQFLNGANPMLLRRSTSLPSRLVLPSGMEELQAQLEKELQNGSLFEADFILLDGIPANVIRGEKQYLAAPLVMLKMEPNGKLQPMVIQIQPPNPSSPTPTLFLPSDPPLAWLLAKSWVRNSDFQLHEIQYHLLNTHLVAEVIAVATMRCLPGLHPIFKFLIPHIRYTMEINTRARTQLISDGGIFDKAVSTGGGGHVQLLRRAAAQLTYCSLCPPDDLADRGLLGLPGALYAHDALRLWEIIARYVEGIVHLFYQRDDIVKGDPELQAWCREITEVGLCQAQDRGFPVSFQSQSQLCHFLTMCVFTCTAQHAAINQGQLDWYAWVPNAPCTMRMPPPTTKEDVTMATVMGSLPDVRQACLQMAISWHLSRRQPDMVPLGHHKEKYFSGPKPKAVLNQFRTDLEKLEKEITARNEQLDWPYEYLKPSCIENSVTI
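Purified human 12hLO at 150 nM in 25 mM Hepes, 0.01% Triton X-100, pH 7.0, preincubated 15 min at room temperature with compound. Reaction started with 40 uM arachidonic acid, 30 min at room temperature. Hydroperoxide measured by Fe-xylenol orange, 573/405 nm absorbance ratio.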
mIDH1 inhibitor: human IDH1 R132H inhibition; O75874; IDH1-R132H enzyme, NADPH consumption, diaphorase/resazurin fluorescence; Potency, µM (titrated, usually from 76.6 µM), actives largely listed as inhibitors; actives 0.093% (n = 390,000); AID 602179; further: nearly all actives have a fitted effect of over 65% in size
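IDH1-R132H (0.5 ug/mL dispensed) in pH 7.5 Tris buffer was preincubated 30 min with compound, then given a substrate mix of 0.016 mM NADPH and 2 mM alpha-KG for 80 min at room temperature; remaining NADPH was read by diaphorase/resazurin fluorescence.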
Nrf2 activator: Nrf2 pathway activation | actives 0.31% (n = 410,000) | AREc32 ARE-luciferase reporter (MCF7-derived line), luminescence, 24 h | Potency, µM (doses to about 46.1 µM), usual class: activators | AID 624171; further: nearly all actives have a fitted effect of over 65% in size
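Quantitative high-throughput format: AREc32 reporter cells, 1000 per well, received compound by pin transfer and were incubated 24 hr at 37 deg C, 5% CO2, before Steady-Glo luminescence detection.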
A number is an active result; 0 = inactive; ? = inconclusive; - = no result shown; ! = a repeat was not active. Unless noted, the call rests on the fitted dose curve; in most records, active means well fitted curve in the direction sought with a large enough effect; inconclusive means small, poorly fitted or top-dose-only effect, or another doubt; inactive means no such curve, though single readings can be large; an effect the other way counts as inactive or inconclusive.

SMILES | Nrf2 block | LDHA block | A549 tox | 12-LOX inh | mIDH1 inhibitor | Nrf2 activator
COC(=O)c1ccc(C(=O)N2CCCC(Nc3ccc(C(C)C)cc3)C2)cc1 (stereo not drawn) | ? | 0 | 0 | ? | 0 | 0
Cc1ccc(C(=O)NC(=C(Cl)Cl)S(=O)(=O)c2ccc(C)cc2)cc1 | 0 | 0 | 0 | ? | 0 | 11.2µM
O=C(CN1CCCC1c1ccc2c(c1)OCCCO2)Nc1cc(Cl)ccc1F (stereo not drawn) | - | 0 | - | 0 | - | -
O=C(N/N=C/c1coc2ccc(Cl)cc2c1=O)c1cc(O)cc(O)c1 | 0 | 0 | 0 | 45µM | 0 | 0
COC(=O)[C@@H](CCSC)NC(=O)Nc1ccc(OC)c(Cl)c1 | - | 0 | - | ? | - | -
Cc1ccccc1C(=O)N/N=C/c1ccc([N+](=O)[O-])s1 | 10µM | 0 | 0 | 0 | 0 | 0
CCCCCC(=O)O[C@]1(C(C)=O)CC[C@H]2[C@@H]3CCC4=CC(=O)CC[C@]4(C)[C@H]3CC[C@@]21C | 20.6µM | 0 | ? | 0 | 0 | 0
COC(=O)[C@@H]1Cc2c([nH]c3ccccc23)[C@H]2C[C@@H](NCCO)C[C@@H](c3cccc(OC)c3)N21 | - | - | - | 0 | - | -
COc1cc(C2CC(=O)N(Cc3ccc(F)cc3)c3ccccc3S2)cc(OC)c1OC (stereo not drawn) | 16.4µM | 0 | 0 | 0 | 0 | 0
N=C(c1cccc([N+](=O)[O-])c1)N1CCCCCC1 | 0 | 0 | 0 | 0 | 0 | 0
N#Cc1c(NC(=O)CSc2nc3ccccc3[nH]2)sc2c1CCCCC2 | - | 0 | - | ? | - | -
Cc1noc(C)c1COC(=O)c1ccccc1Sc1ccccc1C#N | 18.4µM | 0 | 0 | 0 | 0 | 0
CC1=NN(Cc2ccccc2)C(=O)C1C(c1ccc(Cl)cc1)C(C#N)C#N (stereo not drawn) | 0 | 0 | 0 | 39.8µM | 0 | 0
C=C(C)Cn1c(N2CCN(c3ccc(OC)cc3)CC2)nc2c1c(=O)n(C)c(=O)n2C | 23µM | 0 | 0 | 0 | 0 | 0
CCc1ccc2oc(C(=O)Nc3ccc(S(=O)(=O)Nc4cc(C)nc(C)n4)cc3)cc(=O)c2c1 | - | 0 | - | 18µM | - | -
Nc1cc(=O)[nH]c(SCc2c(F)cccc2Cl)n1 | - | 0 | - | 0 | - | -
CC(=O)N(C)/C=C1\Sc2ccccc2C1=O | - | 0 | 0 | 35µM | 0 | ?
CCN(c1ccccc1)S(=O)(=O)c1ccc(N2CCN(c3ccc(OC)cc3)CC2)nc1 | 0 | 0 | 0 | 0 | 0 | 0
C/C(=N\NC(=O)C(c1ccccc1)c1ccccc1)c1cccs1 | - | 0 | - | 0 | - | -
CCCC[N+](CCCC)(CCCC)CCCC | - | 0 | - | 11µM | - | -
CC1CCCCN1S(=O)(=O)c1ccc(C(=O)Nc2ccccc2-c2nc3ccccc3[nH]2)cc1 (stereo not drawn) | 23.1µM | 0 | 0 | 0 | 0 | 0
CC(OC(=O)c1ccc2c(c1)NC(=O)CS2)C(=O)Nc1ccc(C(N)=O)cc1 (stereo not drawn) | - | 0 | - | 0 | - | -
Cc1nc2ccccn2c1-c1ccnc(=S)[nH]1 | 0 | 0 | 0 | 16µM | 0 | 0
N=C1/C(=C\c2ccc(-c3cccc(C(=O)O)c3)o2)C(=O)N=C2SC=C(c3ccccc3)N12 | 0 | 0 | 0 | 39.8µM | 0 | 0
O=S(=O)(Cc1ccccc1)CC1CC1(Cl)Cl (stereo not drawn) | - | 0 | - | 0 | - | -
SMILES | Nrf2 block | LDHA block | A549 tox | 12-LOX inh | mIDH1 inhibitor | Nrf2 activator
O=S(=O)(Nc1nc2ccccc2nc1Nc1cccc(S(=O)(=O)N2CCCCC2)c1)c1ccccc1 | 12µM | 0 | ? | 0 | 0 | 0
CCc1ccc(/C=C2\SC(=S)N(CCCC(=O)Nc3cc(C)on3)C2=O)cc1 | - | 0 | - | 0 | 0 | 0
O=c1c(N2CCc3ccccc3C2)csc2ccc(Br)cc12 | - | 0 | 0 | 39.8µM | 0 | 0
CC1CC2C3CCC4=CC(=O)C=CC4(C)C3(F)C(O)CC2(C)C1(O)C(=O)CO (stereo not drawn) | ? | 0 | 0 | 0 | 0 | 0
COc1cc(OC)cc(C(=O)/C(=C\c2ccncc2)c2nc3ccccc3o2)c1 | - | 0 | - | 28.2µM | - | -
Cc1cc(OCCCCOc2ccc(S(N)(=O)=O)c(C)c2)ccc1S(N)(=O)=O | 11.6µM | 0 | 0 | 0 | 0 | 0
CCOC(=O)/C(C#N)=C(\C=C\c1ccccc1OC(F)F)c1ccccc1 | - | 0 | - | 0 | - | -
CCCc1cc(C(=O)NC(C)CC)sc1C (stereo not drawn) | - | 0 | - | 0 | - | -
COc1cc(C(C)=O)ccc1OCc1ccc(C#N)cc1 | - | ? | - | 0 | - | -
NC1=NC(=O)/C(=C/c2ccccc2OCC(=O)Nc2ccc(F)cc2)S1 | 0 | 0 | 0 | 0 | 0 | 0
